From PubChem BioAssay
PriA SSB inh = inhibitors of Klebsiella pneumoniae PriA binding to SSB C-terminal tail, primary screen, biochemical, AlphaScreen. hit rate 0.6% among 430,000. AlphaScreen SSBct-PriA binding, biotinylated peptide. inhibition, % at 33 µM. AID 1272365, 2023. PriA–SSB C-terminal tail interaction (Klebsiella pneumoniae); in the data active = inhibition mostly above about 37%, no sharp cut-off; inactive = mostly below about 20%;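 note: plate controls were negative control peptide for no effect and reference peptide for full effect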
Mtb betalactam = beta-lactam sensitization of Mtb H37Rv, H37Rv; M. tuberculosis H37Rv growth with meropenem, percent inhibition; inhibition, % at 25 µM; hit rate 0.27% among 330,000; AID 434955, 2010;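 note: growth measured after seven days incubation then overnight dye step; 0% = bacteria only wells and 100% = bacteria with antibiotic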
RecA intein inh = Mtb RecA intein splicing inhibitors, primary screen, biochemical, fluorescence, HTS; inhibition, % (no concentration beside the values); Protein RecA (Mycobacterium tuberculosis (strain ATCC 25618 / H37Rv)), P9WHJ3; hit rate 0.75% among 290,000; cell-free RecA intein splicing; in the data active = inhibition above about 30%; inconclusive = no clear call, values can overlap the other calls;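 note: 0% = vehicle wells and 100% = reference inhibitor control wells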
Mtb UGM inh = M. tuberculosis UGM enzyme inhibitors, primary screen, biochemical, fluorescence polarization, single point; purified UGM, fluorescence polarization probe displacement; hit rate 0.06% among 320,000; inhibition, % at 10 µM; UDP-galactopyranose mutase (Mycobacterium tuberculosis (strain ATCC 25618 / H37Rv)), …; AID 504406, 2011; in the data active = inhibition above about 10%, passing the limit was not always enough; inconclusive = no clear call, values can overlap the other calls
Rv3671c inh = Rv3671c serine protease inhibitors, primary screen, biochemical, fluorescence polarization, M. tuberculosis H37Rv. P9WHR9. inhibition, % at 5.96 µM. hit rate 0.048% among 320,000. AID 2606, 2010; in the data active = inhibition above about 38%;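 note: extracellular domain of Rv3671c used as enzyme; 0% = enzyme with DMSO and 100% = no enzyme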
Target sequence (P9WHR9 whole entry, looked up, the tested form may be a part): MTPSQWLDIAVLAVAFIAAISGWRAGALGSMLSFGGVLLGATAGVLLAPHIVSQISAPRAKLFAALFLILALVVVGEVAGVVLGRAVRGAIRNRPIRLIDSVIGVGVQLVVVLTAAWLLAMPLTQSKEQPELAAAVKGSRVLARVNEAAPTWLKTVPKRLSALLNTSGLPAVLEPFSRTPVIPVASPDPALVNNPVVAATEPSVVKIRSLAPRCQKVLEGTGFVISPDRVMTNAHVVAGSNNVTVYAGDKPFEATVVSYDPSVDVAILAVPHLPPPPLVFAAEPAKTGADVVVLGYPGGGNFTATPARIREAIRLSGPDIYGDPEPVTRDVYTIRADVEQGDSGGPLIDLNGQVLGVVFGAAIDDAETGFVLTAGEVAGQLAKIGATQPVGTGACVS
GFP chromophore = counter-screen: blocks GFP chromophore formation, dose response, counter-screen, biochemical, fluorescence, homogeneous; shares compounds with RecA intein inh; cell-free GFP chromophore formation; EC50, µM; hit rate 83% among 2,100
Active calls of the source: *; ? = inconclusive; · = no result given. An excerpt weighted towards active compounds, which were near 1.1% of everything screened. Unless noted, the rule behind the calls is not given here.

SMILES | PriA SSB inh | Mtb betalactam | RecA intein inh | Mtb UGM inh | Rv3671c inh | GFP chromophore
COC1=C(c2ccccc2)C(=O)c2ccccc2C1=O | -14 | 4 | 69* | 2 | -18 | 14*
O=C(NC1(O)C(=O)c2ccccc2C1=O)c1ccccc1 | 3 | 1 | 50* | 2 | -116 | 16*
COc1cccc(NC(=O)c2nc(S(C)(=O)=O)ncc2Cl)c1 | 0 | 99 | 63* | 0 | -3 | 25*
COC(=O)c1ccc(NC(=O)c2nc(S(=O)(=O)Cc3cccc(C)c3)ncc2Cl)cc1 | -10 | 3 | 73* | 2 | -25 | 0.57*
Cc1cn2c(=O)c(C(=O)Nc3ccccc3NC(=O)c3cnc4sc(C)cn4c3=O)cnc2s1 | -3 | · | · | · | · | ·
CCCCN(CCCC)C(=O)N[C@@]1(C)CCS(=O)(=O)C1 | -20 | · | · | · | · | ·
CCCCCn1c(N)c(C(=O)NCc2cccs2)c2nc3ccccc3nc21 | -7 | -12 | 82* | 3 | -96 | 3.2*
CCCc1[nH]nc2c1C(c1ccc(OC)cc1OC)C(C#N)=C(N)O2 (stereo unspecified) | -2 | 9 | 79* | -2 | -2 | 17*
CN1CCc2nc(SCC(=O)Nc3ccc(OC(F)(F)F)cc3)c(C#N)c(-c3cccs3)c2C1 | -3 | 0 | 88* | 0 | -3 | 3.9*
COC(=O)N1CCc2ccc(NS(=O)(=O)CC34CCC(CC3=O)C4(C)C)cc2C1 (stereo unspecified) | -14 | · | · | · | · | ·
COC(=O)[C@@H]1C[C@]2(OC(=O)c3ccccc3)C=CC(=O)C[C@@H]2N1C(=O)OCc1ccccc1 | -5 | -6 | 56* | 3 | -3 | 32*
Cc1cc(C)c(-c2cc(NC(=O)COC(=O)c3ccc(C#N)cc3)n(-c3ccccc3)n2)cc1C | -11 | 9 | 6 | -1 | -51 | ·
O=S(=O)(/C(=C/c1ccc(C(F)(F)F)cc1)c1nc2ccccc2[nH]1)c1ccccc1 | -6 | 68 | 64* | 1 | -76 | 10*
Cc1cc(-c2[nH]nc3c2C(c2ccsc2)C(C#N)=C(N)O3)c(C)s1 (stereo unspecified) | -1 | -9 | 86* | -7 | 3 | 6.6*
CCCc1nnsc1C(=O)N1CCN(c2ccc(-c3noc(C)n3)cn2)CC1 | 6 | · | · | · | · | ·
CCOC(=O)CSc1ccc2ccccc2n1 | -25 | 19 | 0 | -1 | 1 | ·
CCOc1ccccc1S(=O)(=O)NCC#CCN(C)C | -4 | · | · | · | · | ·
COCCN1CSC(=S)N(Cc2ccco2)C1 | -11 | 53 | 1 | -3 | -4 | ·
CSc1nc(-c2ccc(Cl)cc2)nn1C(=O)c1ccco1 | -7 | 60 | 38* | 1 | -4 | >38
Cc1[nH]nc2c1C(c1ccc(OC(=O)c3ccco3)cc1)C(C#N)=C(N)O2 (stereo unspecified) | -13 | 100 | 74* | 2 | -1 | 33*
O=C1/C(=N\S(=O)(=O)c2cccs2)C([n+]2ccccc2)=C([O-])c2ccccc21 | · | 1 | 41* | 9 | -65 | 17*
O=c1cc(N=Nc2ccc(Cl)cc2)[nH]c(=O)[nH]1 | 1 | 100 | 88* | 1 | -9 | ?
CC(C)CCN1C(=O)CCc2cc(NC(=O)c3ccc(F)cc3F)ccc21 | -20 | · | · | · | · | ·
Cc1cc(=O)[nH]c(-n2nc(-c3cccs3)cc2NC(=O)COc2ccccc2F)n1 | -11 | · | · | · | · | ·
COc1cc2c(cc1OC)C1(NCC2)C(=O)Nc2ccccc21 (stereo unspecified) | 8 | 3 | 0 | 4 | 4 | ·
SMILES | PriA SSB inh | Mtb betalactam | RecA intein inh | Mtb UGM inh | Rv3671c inh | GFP chromophore
Cc1ccc(C(c2c(C)[nH][nH]c2=O)c2c(C)[nH][nH]c2=O)cc1 | 7 | 7 | 98* | -1 | -6 | 0.54*
CCS(=O)(=O)c1ncc(Cl)c(C(=O)Nc2ccc(S(=O)(=O)N3CCC(C)CC3)cc2)n1 | -5 | -6 | 96* | 2 | -128 | 1.4*
COc1ccc(OC)c(C(c2c(C)[nH][nH]c2=O)c2c(C)[nH][nH]c2=O)c1 | -6 | 8 | 95* | 0 | -15 | 0.43*
COc1ccc(/C=N/NC(=O)c2nn(-c3ccc(Cl)cc3)c(=O)c3c(N)scc23)cc1 | · | 4 | 40* | -1 | -21 | 17*
O=[N+]([O-])c1ccc(Oc2ccc(F)cc2)c2ccncc12 | -13 | -1 | 67* | 2 | 1 | 32*
CC(=O)N1N=C(c2ccc(C)o2)CC1c1cccs1 (stereo unspecified) | -3 | · | · | · | · | ·
COc1ccc(Cl)c2sc(NC(=O)c3ccc(Cl)cc3Cl)nc12 | -3 | · | · | · | · | ·
O=C(CN1C(=O)/C(=C2\SC(=S)N(CCS(=O)(=O)O)C2=O)c2ccccc21)Nc1cccc(Br)c1 | -13 | 1 | 46* | 4 | -2 | 25*
COC(=O)N/N=C\c1ccc(OC(=O)c2ccco2)cc1 | · | 45 | 40* | -2 | 12 | >38
CCCCCOP(=O)(OCCCCC)C1(NS(=O)(=O)c2ccccc2)C=CC(=O)c2ccccc21 (stereo unspecified) | 12 | -3 | 81* | -3 | -17 | 6.7*
Cc1ccsc1C=Nc1ccc(O)cc1 | 24 | -5 | 78* | 1 | -22 | 36*
O=C1C(Cl)=C(N2CCOCC2)C(=O)N1c1cccc(C(F)(F)F)c1 | -1 | 18 | 90* | 4 | -4 | 2.6*
O=C(Oc1ccc(C=NNC(=O)c2ccccn2)cc1)c1ccc(Br)cc1 | 5 | · | · | · | · | ·
O=C1C(Cl)=C(NCCN2CCCCC2)C(=O)c2ccccc21 | 8 | 63 | 48* | 2 | -46 | 26*
O=C(COc1ccc2ccccc2c1)Nc1cccc(-c2nc3cccnc3s2)c1 | -2 | · | · | · | · | ·
COc1ccc(CC(=O)N2CCN(c3nccn4nc5c(c34)CCCC5)CC2)cc1Cl | -4 | · | · | · | · | ·
O=[N+]([O-])/C(C(Cl)=C(Cl)Cl)=C(/Sc1ccccc1)N1CCCCC1 | -12 | 3 | 34* | 0 | -3 | >38
CCOC(=O)C1CCCN(C(=O)C2COc3ccccc3O2)C1 (stereo unspecified) | -5 | · | · | · | · | ·
O=C(O)CN1C(=O)/C(=C\c2cccc(OCc3ccc(Cl)cc3Cl)c2)SC1=S | 15 | -2 | 40* | -1 | · | 21*
CCN1C(=O)c2ccc(-c3nc4ccccc4c(=O)o3)cc2C1=O | -2 | 0 | 1 | 2 | -2 | ·
COc1cc2c(cc1OC)C1(Nc3c-2c(Cc2ccccc2)nn3-c2ccccc2)C(=O)Nc2ccccc21 (stereo unspecified) | 7 | 100 | 35* | -2 | -14 | >38
O=C(CSc1nnc(-c2ccccc2)c(-c2ccccc2)n1)NCc1ccco1 | 4 | 6 | 6 | 1 | 5 | ·
